Assay outcomes deposited in PubChem BioAssay by several laboratories.
IEC-6 tox: IEC-6 cytotoxicity, counter-screen for KLF5 inhibitors; luminescence viability; inhibition, % at 5 µM; 290,000 tested, 0.78% active
KLF5 inh: inhibitors of KLF5 expression; DLD-1 KLF5 promoter-luciferase reporter, luminescence; inhibition, % at 5 µM; 290,000 tested, 0.23% active; AID 1700;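 active = inhibition above a per-plate limit of that plate's mean compound inhibition plus 3 SD, cut at about 60% in these data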;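 also: higher means less KLF5 promoter-driven luciferase light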
APP 5UTR inh: APP translation inhibition. SH-SY5Y APP 5'UTR-luciferase reporter, luminescence. inhibition, % at 2 µM. 190,000 tested, 0.82% active;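 active = inhibition above a set limit, derived from the sample mean plus 3 SD, cut at about 45% in these data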
aSyn 5UTR inh: 5' untranslated region of α-synuclein, MLPCN primary screen | AID 1813 | alpha-synuclein 5'UTR reporter, inhibitor activity | inhibition, % (tested at 7.5 µM) | 300,000 tested, 0.82% active; in the data active = inhibition above about 60%;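 also: H4 neuroglioblastoma cells stably carrying SNCA 5'UTR luciferase fusion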
BaF3 parental: reduces parental Ba/F3 cell viability, JAK2V617F counter-screen; CellTiter-Glo ATP luminescence; inhibition, % at 5.6 µM; 220,000 tested, 1.1% active; AID 1486;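 active = inhibition above a per-campaign cutoff, the mean inhibition of all tested compounds plus 3 SD, cut at about 27% in these data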
Ba/F3 V617F tox: lowers viability of Ba/F3 cells expressing EpoR and JAK2V617F. ATP luminescence. inhibition, % at 5.6 µM. 220,000 tested, 1.1% active;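 active = inhibition above the campaign mean plus 3 SD over all tested compounds, cut at about 24% in these data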;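 also: cytokine-independent growth of Ba/F3 cells driven by EpoR plus mutant JAK2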
IEC-6 cytotox cf: IEC-6 cytotoxicity, confirmation assay. 1,900 tested, 63% active. shares compounds with IEC-6 tox. inhibition, % at 5 µM. IEC-6 rat intestinal epithelial viability, luminescence
Hits are given with their value; - = inactive; . = no result shown. Hits are enriched below; roughly 2.1% of the tested compounds scored in any of these assays. Rule as the data show it, unless noted: active = inhibition above about 22%; inactive = the rest.

SMILES | IEC-6 tox | KLF5 inh | APP 5UTR inh | aSyn 5UTR inh | BaF3 parental | Ba/F3 V617F tox | IEC-6 cytotox cf
C=CCc1cccc(/C=N/NC(=O)c2ccccc2OC)c1O | 40.7 | - | - | - | - | - | -
COc1ccccc1NS(=O)(=O)c1ccc2ccccc2c1 | - | - | . | - | . | . | .
O=C(CN1C(=O)C2CCCCC2C1=O)Nc1nc(-c2ccccn2)cs1 (centres undefined) | 41 | - | - | - | - | - | -
COc1cc(OC)cc(C(=O)NC(=S)N(Cc2ccccc2)C(C)C)c1 | - | - | . | - | . | . | .
COc1ccc(-n2c(=S)[nH]c3cc(C(=O)Nc4ccc(F)cc4)ccc3c2=O)c(OC)c1 | 31.6 | - | . | - | . | . | -
COC(=O)C1=C(NC(C)=O)CCS1 | 23 | - | - | - | - | - | -
Cc1cc(=O)n(-c2ccc(C(=O)O)cc2)[nH]1 | - | - | - | - | - | - | .
COc1cc2cc(-c3ccc(O)cc3O)nc(C)c2cc1OC | 22 | - | . | - | . | . | -
Cc1ccccc1C(=O)N1CCN(c2ccc(NC(=O)c3ccc([N+](=O)[O-])o3)cc2)CC1 | 97.9 | - | . | - | . | . | 34.7
CC(=O)n1c2ccccc2c2ccccc21 | - | - | - | - | - | - | .
Cc1cc2nc(/C=C/c3cccnc3)[nH]c2cc1C | 88.2 | - | . | 92.1 | . | . | 59.1
O=C(OCC(=O)N1CCCc2ccccc21)c1ccccc1NCCO | . | . | . | - | . | . | .
COC(=O)c1ccc(COC(=O)CNC(=O)c2cccs2)cc1 | - | - | . | - | . | . | .
CC(C)(C)c1ccc(-n2nc(C#N)c(Cl)cc2=O)cc1 | 52 | - | 94 | - | - | - | -
CC(C)Cc1ccc(C(C)C(N)=NCCc2ccccc2)cc1 (centres undefined) | 64 | - | . | - | . | . | 99
O=C(O)c1cccnc1Nc1ccc(Cl)cc1 | 34.0 | - | - | - | 33.3 | 28.5 | 22.8
Cc1ccc(S(=O)(=O)Nc2ccc3c4c(cccc24)CC3)c(C)c1 | 26 | - | - | - | - | - | 39
O=C(CN1C(=O)CCC1=O)c1ccc(-c2ccccc2)cc1 | - | - | - | - | - | - | .
CC(=O)c1ccc(Oc2ccc(C(C)=O)cc2)cc1 | - | - | - | - | - | - | .
CC(=O)c1ccc(OC(=O)c2nc(-c3ccccc3)oc2C)cc1 | - | - | . | - | . | . | .
CCCc1c(O)nc(SCC(=O)O)[nH]c1=O | - | - | - | - | - | - | .
COc1ccc(-n2c3c(c(=O)[nH]c2=O)C(NC(C)=O)(C(F)(F)F)C(=O)N3)cc1 (centres undefined) | - | - | - | - | - | - | .
Nc1nc(Cl)nc2c1ncn2[C@@H]1O[C@H](CO)[C@@H](O)[C@H]1O | 44 | - | - | - | - | - | -
O=c1cc(-c2ccccc2)[nH]c2cc(Cl)ccc12 | 57.2 | - | 94.7 | 104.3 | 45.7 | 80.4 | 57.8
N#Cc1ccc(-c2nc3cc(Cl)ccc3c(=O)n2O)cc1 | - | - | . | - | . | . | .
SMILES | IEC-6 tox | KLF5 inh | APP 5UTR inh | aSyn 5UTR inh | BaF3 parental | Ba/F3 V617F tox | IEC-6 cytotox cf
Cc1[nH]nc(Nc2ccc(C(C)C)cc2)c1[N+](=O)[O-] | 40.0 | - | . | - | - | - | 23.5
COc1cc(CC(=O)OCC(=O)c2ccc3c(c2)OCCO3)cc(OC)c1OC | 88.0 | - | 94.2 | 100.5 | 79.1 | 71.9 | 56.0
CC12CCC(=O)N1C(C(=O)NCCN1C(=O)S/C(=C\c3ccc(F)cc3)C1=O)CS2 (centres undefined) | . | . | . | - | . | . | .
COc1cccc(NC(=O)CSC2=C(C#N)C(c3ccco3)C3=C(CCCC3=O)N2)c1 (centres undefined) | 50.0 | - | - | - | 75.8 | 67.4 | -
COc1ccc(NC(=S)Nc2ccc(Oc3ccccc3)cc2)cc1 | - | - | - | - | - | - | .
Cc1cc2c(NCc3ccccc3)ncnc2s1 | - | - | . | - | . | . | .
CCCNS(=O)(=O)c1cccc(C(=O)OCc2cc(=O)oc3cc(OC)ccc23)c1 | 62.5 | - | . | - | . | . | -
CC(=O)NC(CC(=O)NC1CCCc2ccccc21)c1ccccc1 (centres undefined) | - | - | . | - | . | . | .
COc1ccccc1NC(=O)c1nc(S(=O)(=O)Cc2ccccc2)ncc1Cl | 100.5 | - | . | 70.9 | . | . | -
COC(=O)c1ccccc1NC(=O)CNc1cc(Cl)ccc1N1CCOCC1 | - | - | - | - | - | - | .
Cc1cc(NCc2ccccn2)n2nc(C)c(-c3ccc(Cl)cc3)c2n1 | - | - | . | . | - | - | .
O=[N+]([O-])c1ccc(/C=C/c2ccc3cccc(O)c3n2)cc1 | 42 | - | . | - | . | . | -
CCCCNC(=O)CC(C(=O)N1CCc2ccccc21)n1ccnc1 (centres undefined) | - | - | - | - | - | - | .
COc1cc2c(c(OC)c1OC)-c1ccc(NC(=O)c3ccc(F)cc3)c(=O)cc1[C@@H](NC(C)=O)CC2 | 26.0 | - | . | - | . | . | 52.6
CC1CCN(Cc2nnnn2CCCC(=O)NCCc2cnn(C)c2)CC1 | - | - | . | - | . | . | .
Cc1cc(C)cc(N(C(=O)c2cccs2)C2C=CS(=O)(=O)C2)c1 (centres undefined) | - | - | - | - | - | - | .
O=C(N/N=C/c1cccs1)c1cc(C2CC2)nc2ccccc12 | - | - | - | - | - | - | .
Cc1cccc(CSC(=N)N)c1 | - | - | - | - | - | - | .
COc1ccccc1N1CCN(CCCCOc2c(OC)cccc2OC)CC1 | - | - | . | - | . | . | .
O=C(O)CC1SC(=O)N(CC(=O)c2ccccc2)C1=O (centres undefined) | - | - | . | - | . | . | .
COCCCNC(=S)N/N=C/c1cccc(OC)c1O | 60.5 | - | . | . | - | - | -
Cn1c(=O)c([N+](=O)[O-])c(Cl)c2ccccc21 | 48 | - | 57 | - | - | - | 64
Cc1ccc(C(=O)C2CCN(CC(=O)NC3CCCC3)CC2)cc1 | - | - | . | - | . | . | .
COc1ccc(Cc2c(O)nc(SCC(=O)NC(C)(C)C)[nH]c2=O)cc1 | - | - | - | - | - | - | .
O=C(CSc1nnc(CNC(=O)c2c(F)cccc2F)o1)NCCc1ccccc1 | - | - | . | - | . | . | .
SMILES | IEC-6 tox | KLF5 inh | APP 5UTR inh | aSyn 5UTR inh | BaF3 parental | Ba/F3 V617F tox | IEC-6 cytotox cf
COc1ccc(NS(=O)(=O)c2ccc3ccccc3c2)c2ncccc12 | 60 | - | . | - | . | . | 52
CC(C)C[C@H](NC(=O)OC(C)(C)C)C(=O)N[C@@H](CO)[C@H](O)[C@@H]1C[C@@H]1C(=O)NC1CCCCC1 | - | - | . | - | . | . | .
O=C(CSc1cccc[n+]1[O-])c1cc(Cl)ccc1Cl | 27.5 | - | - | - | - | - | -
COc1ccccc1NC(=O)c1ccc(NC(=O)Cc2n[nH]c(=O)c3ccccc23)cc1 | 25 | - | . | - | - | - | -
CCCN(C(=O)COC(=O)c1[nH]c(C)c(C(=O)OC)c1C)c1c(N)n(Cc2ccccc2)c(=O)[nH]c1=O | . | . | . | - | . | . | .
COc1ccc2cc3c(N)nn(C(=O)c4ccc(F)cc4)c3nc2c1 | - | - | . | - | - | - | .
O=C(Nc1ccccc1)Nc1ccc(-n2ccc(C(F)(F)F)n2)cc1 | 22.1 | - | . | - | 63.0 | 57.7 | 23.2
O=S(=O)(O)c1cccc2c(N=Nc3ccc(O)c4ncccc34)cccc12 | - | - | . | - | . | . | .
